# From PubChem BioAssay (NCATS)
# Records with an inconclusive call do not appear. Activity calls are given as the source filed them. Calls come from the whole dose curve; as a rule, active = well fitted cell-killing curve with a large enough effect; inconclusive = small, poorly fitted or top-dose-only effect, or effect the other way; inactive = flat fitted curve, though single readings scatter.
# Test system: CAOV3
# Test: Primary qHTS to identify gynecologic anti-cancer compounds using libraries of approved drugs and bioactive compounds (AID 1345084); note: nearly all actives have a fitted effect of over 55% in size
# Details: Gynecologic cancer cell panel viability, ATPlite luminescence, 48 h; series mostly up to 57.5 µM; activity change, negative = cytotoxicity: at the top concentration
# Description: National Center for Advancing Translational Sciences [NCATS] Assay Overview: Chemotherapeutic drug responses vary from cancer to cancer and from patient to patient. These variations could be caused by a number of factors including patient genomic background, tumor mutations, tumor heterogeneity, and aspects of drug treatment. Chemotherapeutic drug resistance is also a common issue and can lead to ineffective treatment and patient death. Here we have profiled the cell killing effects of thousands of compounds to characterize the responses in three gynecological cancers, identify cancer-selective compounds, and understand the diversity of responses to these compounds from pan-cancer suppressors to single cell line selective compounds. In this assay, we screened a 7,914 compound drug library that included approved drug and bioactive compounds in six ovarian, three cervical, and […] placental cancer cell lines using the ATPlite assay for cell viability. […] The cervical cancer cell lines included HeLa, Ca Ski, and C-33 A. The placental cancer cell lines included JEG-3. HEK 293T cells were used as the control cell line to determine the selectivity index. ATPlite is a luminescence based assay reliant on the conversion of a luciferase substrate to light in the presence of ATP. As a cytotoxic compound will suppress growth and decrease the number of cells, the concentration of ATP will decrease, and less light signal will be detected in the well.
# Assay Protocol Summary: 1,000 cells in 4 uL of media were dispensed into white, solid bottom 1536-well plates using a Multidrop Combi (Thermo Scientific). The Assay plates were incubated for 16 hours at 37 C with 5% CO2 in assay plates, followed by the addition of 23 nL of DMSO or drug dissolved in DMSO. Each compound was assayed in five concentrations (0.092, 0.46, 2.3, 11.5, and 57.5 uM), using the automated Wako 1536 Pin Tool workstation and incubated at 37 C with 5% CO2 48 hours. 4 uL of ATPlite, the ATP monitoring reagent, was then added to the each well of the assay plates using the Multidrop Combi reagent dispenser followed by incubation for 15 minutes at room temperature. The resulting luminescence was measured using the ViewLux plate reader.
# % is set by controls: 0 for no effect and ±100 for the full control effect; potency is the fitted concentration of half-maximal effect.
SMILES,"activity change, negative = cytotoxicity",Potency
O=C(C1CCCCC1)N1CC(=O)N2CCc3ccccc3C2C1 (stereo not given),13.4% (inactive),–
COc1ccc2c(c1)c(CC(=O)O)c(C)n2C(=O)c1ccc(Cl)cc1,-0.371% (inactive),–
CCc1cccc2c3c([nH]c12)C(CC)(CC(=O)O)OCC3 (stereo not given),-3.68% (inactive),–
COc1ccccc1N1CCN(CC(O)COc2cccc3ccccc23)CC1 (stereo not given),–,12.6 µM (active)
CN(CCOc1ccc(NS(C)(=O)=O)cc1)CCc1ccc(NS(C)(=O)=O)cc1,8.24% (inactive),–
CN(C)c1nc(N(C)C)nc(N(C)C)n1,0% (inactive),–
CC#C[C@]1(O)CC[C@H]2[C@@H]3CCC4=CC(=O)CCC4=C3[C@@H](c3ccc(N(C)C)cc3)C[C@@]21C,3.47% (inactive),–
CN1CCN(CCCN2c3ccccc3Sc3ccc(Cl)cc32)CC1,5.54% (inactive),–
O=C(c1ccc(OCCN2CCCCC2)cc1)c1c(-c2ccc(O)cc2)sc2cc(O)ccc12,-5.91% (inactive),–
CN(Cc1cnc2nc(N)nc(N)c2n1)c1ccc(C(=O)N[C@@H](CCC(=O)O)C(=O)O)cc1,3.6% (inactive),–
Cc1cn([C@H]2C[C@H](N=[N+]=[N-])[C@@H](CO)O2)c(=O)[nH]c1=O,-15.2% (inactive),–
NCCS(=O)(=O)O,-5.33% (inactive),–
CN(C)CCC=C1c2ccccc2C=Cc2ccccc21,-7% (inactive),–
COc1cc2nc(N3CCN(C(=O)C4COc5ccccc5O4)CC3)nc(N)c2cc1OC (stereo not given),-22.7% (inactive),–
CCOC(=O)C(C)(C)Oc1ccc(Cl)cc1,0.966% (inactive),–
CN1C(C(=O)Nc2ccccn2)=C(O)c2ccccc2S1(=O)=O,-0.123% (inactive),–
Cc1cc(C(C)(C)C)cc(C)c1CC1=NCCN1,-2.67% (inactive),–
NC12CC3CC(CC(C3)C1)C2,-1.43% (inactive),–
Cc1cn([C@H]2C=C[C@@H](CO)O2)c(=O)[nH]c1=O,10.9% (inactive),–
CC[C@@]1(O)C(=O)OCc2c1cc1n(c2=O)Cc2cc3c(CN(C)C)c(O)ccc3nc2-1,–,3.16 µM (active)

SMILES,"activity change, negative = cytotoxicity",Potency
CN1CCC(=C2c3ccccc3CC(=O)c3sccc32)CC1,-0.794% (inactive),–
O=C(c1ccc(F)cc1)C1CCN(CCn2c(=O)[nH]c3ccccc3c2=O)CC1,–,inactive
CC[N+](CC)(CC)CCOc1cccc(OCC[N+](CC)(CC)CC)c1OCC[N+](CC)(CC)CC,3.33% (inactive),–
COc1cc2c(c(OC)c1OC)-c1ccc(OC)c(=O)cc1[C@@H](NC(C)=O)CC2,-3.47% (inactive),–
NCCc1cnc[nH]1,-1.51% (inactive),–
Cn1ccc2cc3c(cc21)CCN3C(=O)Nc1cccnc1,2.56% [at 25.3 µM] (inactive),–
Nc1c2c(nc3ccccc13)CCCC2,16.5% (inactive),–
CC(C(=O)O)c1cccc(C(=O)c2ccccc2)c1 (stereo not given),-0.191% (inactive),–
CCCCc1oc2ccccc2c1C(=O)c1cc(I)c(OCCN(CC)CC)c(I)c1,11.1% (inactive),–
CN(C)C(=N)N=C(N)N,-0.623% (inactive),–
NC(=O)OCC(COC(N)=O)c1ccccc1,-1.42% (inactive),–
Clc1ccc2c(c1)C(N1CCNCC1)=Nc1ccccc1O2,–,inactive
C[C@@H]1CC(=O)NN=C1c1ccc(NN=C(C#N)C#N)cc1,–,inactive
O=C1N(c2ccccc2)c2ccccc2C1(Cc1ccncc1)Cc1ccncc1,-5.4% (inactive),–
CCC1(C)CC(=O)NC1=O (stereo not given),-11% (inactive),–
CCOC(=O)c1ncn2c1CN(C)C(=O)c1cc(F)ccc1-2,4.21% (inactive),–
Cc1ccc(C(=O)Nc2ccc(S(=O)(=O)O)c3cc(S(=O)(=O)O)cc(S(=O)(=O)O)c23)cc1NC(=O)c1cccc(NC(=O)Nc2cccc(C(=O)Nc3cc(C(=O)Nc4ccc(S(=O)(=O)O)c5cc(S(=O)(=O)O)cc(S(=O)(=O)O)c45)ccc3C)c2)c1,-4.02% (inactive),–
Cc1cc(C(C)(C)C)c(O)c(C)c1CC1=NCCN1,–,inactive
CC1(C)O[C@H]2CC(=O)OC[C@]23[C@H]2CC[C@@]4(C)[C@H](c5ccoc5)OC(=O)[C@H]5O[C@]54[C@]2(C)C(=O)C[C@@H]13,–,inactive
CN(C)CCOC(c1ccccc1)c1ccccc1,16.8% (inactive),–
